The results in this text go back to PubChem BioAssay (NCI).

The panel holds about 83,000 compounds, 20% with a hit somewhere; the sample as a whole holds those more often.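 Note: values are percent growth. 100 is the growth of untreated cells, values between 100 and 0 indicate rising inhibition; between -100 and 0 indicates cell death.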 Values without a mark were called inactive. The source made the active and inactive calls. How the source made its calls: active means growth percent below 10; inactive means the rest.

Test systems include HCT-15 colon; HT29 colon; SNB-75 CNS; SNB-19 CNS; U251 CNS; PC-3 prostate; SK-MEL-5 melanoma; UACC-62 melanoma; LOX IMVI melanoma; SK-MEL-28 melanoma; SK-MEL-2 melanoma; SN12C renal; UO-31 renal; TK-10 renal; ACHN renal; CAKI-1 renal; A498 renal; CCRF-CEM leukemia; MOLT-4 leukemia; EKVX NSCLC.
Holding throughout (test): NCI-60 one-dose screen, 48 h (100 = growth as untreated, 0 = no growth, -100 = all killed)
Conditions in all cases: 10 µM unless noted

Regarding `CC1=CC2(C)/C=C(C)/C=C\CC(O)/C=C3/C=CC(=C4C(=O)OC2(CC1C)C4=O)OC3` (stereo unspecified), the growth was -56.9% (active) in the assay with HCT-15 colon; -6.52% (active) in the assay on HT29 colon; 53.3% in the assay on SNB-75 CNS; 56.4% in the assay with SNB-19 CNS; -50.2% (active) in the assay with U251 CNS; -8.09% (active) with PC-3 prostate. Moreover, the growth in the assay with SK-MEL-5 melanoma was 56.7%; in the assay on UACC-62 melanoma it was 6.46% (active); with LOX IMVI melanoma it was -89.1% (active); in the assay with SK-MEL-28 melanoma, -87.6% (active); in the assay with SK-MEL-2 melanoma, -89.2% (active); in the assay on SN12C renal, -40.8% (active). For the same molecule, the growth with UO-31 renal is -53% (active); with TK-10 renal it was -86.8% (active); with ACHN renal, -94.7% (active); in the assay with CAKI-1 renal it was -89.5% (active); in the assay with A498 renal, 55.3%; in the assay on CCRF-CEM leukemia, -39.4% (active). In addition, the growth in the assay on MOLT-4 leukemia is -35.1% (active).
Take `COc1cc2nc(-c3ccc(C#N)cc3)[nH]c(=O)c2cc1OC`: the growth with HCT-15 colon was 107%; in the assay on HT29 colon it was 113%; in the assay with SNB-75 CNS, 109%; with SNB-19 CNS, 98.9%; in the assay with U251 CNS it was 100%; with PC-3 prostate, 105%. The growth with SK-MEL-5 melanoma was 96.8%; with UACC-62 melanoma, 87.8%; in the assay with LOX IMVI melanoma, 90.8%; in the assay on SK-MEL-28 melanoma, 102%; in the assay on SK-MEL-2 melanoma, 128%; in the assay with UO-31 renal, 97.4%. For the same molecule, the growth in the assay with TK-10 renal is 271%; with ACHN renal, 118%; with CAKI-1 renal, 92%; in the assay on A498 renal, 120%; in the assay on CCRF-CEM leukemia, 188%.
`CN1C2CCC1CN(c1cnc(C(=O)Nc3cc(F)cc4cccnc34)cn1)C2`: the growth in the assay on HCT-15 colon was 24.2%; in the assay on HT29 colon, 37.1%; in the assay on SNB-75 CNS, 92.5%; with SNB-19 CNS, 92.7%; in the assay with U251 CNS it was 64%; with PC-3 prostate, 15.2%. Moreover, the growth was 79.5% in the assay on SK-MEL-5 melanoma; 94.9% in the assay on UACC-62 melanoma; 33.2% in the assay with LOX IMVI melanoma; 57.8% in the assay with SK-MEL-28 melanoma; 109% in the assay with SK-MEL-2 melanoma; 51.4% in the assay on SN12C renal. In addition, the growth in the assay on UO-31 renal is 28.3%; in the assay with TK-10 renal it was 77.2%; in the assay with ACHN renal, 24.4%; with CAKI-1 renal it was 46.6%; with A498 renal, 74.9%; with CCRF-CEM leukemia, 28.3%. Also, the growth in the assay with MOLT-4 leukemia was 21.1%.
As to `c1ccc(-c2nn(-c3ccccc3)[n+](-c3cccc4ccccc34)n2)cc1`, the growth in the assay on HCT-15 colon was 103%; in the assay with HT29 colon, 12.1%; with SNB-75 CNS, 48.4%; in the assay on SNB-19 CNS, 24.9%; with U251 CNS, 17.7%; in the assay on PC-3 prostate, 6.61% (active). Also, the growth is -30.2% (active) in the assay with SK-MEL-5 melanoma; -2.14% (active) in the assay with UACC-62 melanoma; 41.2% with SK-MEL-28 melanoma; -11.3% (active) in the assay on SK-MEL-2 melanoma; 11.8% in the assay with EKVX NSCLC; 32.7% in the assay on SN12C renal. In addition, the growth in the assay on UO-31 renal is 69.1%; in the assay with TK-10 renal, 40.4%; in the assay with ACHN renal it was 72.2%; in the assay on CAKI-1 renal it was 90.3%; in the assay on CCRF-CEM leukemia, 18.7%; with MOLT-4 leukemia, 18.9%.
Take `O=C(Nc1nc(-c2ccc(Br)cc2)cs1)c1cc(-c2ccc(Br)cc2)nc2ccc(Cl)cc12`: the growth is 81.6% with HCT-15 colon; 72.6% in the assay on HT29 colon; 87.3% in the assay with SNB-75 CNS; 86.7% in the assay with SNB-19 CNS; 76.8% with U251 CNS; 72.8% in the assay with PC-3 prostate. The growth in the assay on SK-MEL-5 melanoma is 91.2%; in the assay with UACC-62 melanoma it was 77.8%; in the assay with SK-MEL-28 melanoma, 95.9%; in the assay with SK-MEL-2 melanoma, 93.9%; with EKVX NSCLC it was 77.8%; in the assay with SN12C renal it was 85.1%. Besides, the growth is 64.2% in the assay on UO-31 renal; 115% in the assay with TK-10 renal; 85% with ACHN renal; 79.3% in the assay on CAKI-1 renal; 77.8% in the assay with CCRF-CEM leukemia; 80.6% in the assay on MOLT-4 leukemia.
Take `CC(C)Cc1ccc(C(C)C(=O)NCc2ccc(Cn3c(=O)sn(-c4ccc(Cl)cc4)c3=O)cc2)cc1` (stereo unspecified): the growth was 83.2% in the assay with HCT-15 colon; 75.6% in the assay with HT29 colon; 79.4% in the assay with SNB-75 CNS; 83.9% in the assay on SNB-19 CNS; 65.5% in the assay with U251 CNS; 82.8% in the assay with PC-3 prostate. For the same molecule, the growth in the assay with SK-MEL-5 melanoma was 94.1%; with UACC-62 melanoma, 66.4%; in the assay with SK-MEL-28 melanoma, 77%; with SK-MEL-2 melanoma, 107%; with EKVX NSCLC, 82.6%; with UO-31 renal, 65.4%. Also, the growth with TK-10 renal is 74.2%; in the assay on ACHN renal it was 56.5%; in the assay with CAKI-1 renal, 74.7%; in the assay with A498 renal it was 95%; in the assay with CCRF-CEM leukemia it was 96.2%; with MOLT-4 leukemia, 85.7%.
For `NC(=O)c1cccc(-c2ccccc2N2CCCCC2)c1`, the growth is 101% in the assay on HCT-15 colon; 95.2% with HT29 colon; 99.7% in the assay on SNB-75 CNS; 93% in the assay with SNB-19 CNS; 98.3% in the assay with U251 CNS; 83.9% in the assay on PC-3 prostate. The growth with SK-MEL-5 melanoma is 100%; in the assay on LOX IMVI melanoma it was 98.5%; with SK-MEL-28 melanoma, 98.6%; in the assay on SK-MEL-2 melanoma it was 103%; with EKVX NSCLC, 97.2%; in the assay on SN12C renal, 93.6%. Moreover, the growth in the assay with UO-31 renal was 82.4%; in the assay with TK-10 renal it was 103%; in the assay on ACHN renal, 95.3%; in the assay on CAKI-1 renal, 83%; in the assay with A498 renal, 95.3%; in the assay on CCRF-CEM leukemia, 89.7%. Besides, in the assay with MOLT-4 leukemia, the growth was 91.1%.
As for `N#Cc1cc(-c2nc3ccccc3s2)c(=O)n(NS(=O)(=O)c2ccc(Cl)cc2)c1N`, the growth was 103% in the assay on HCT-15 colon; 109% in the assay on HT29 colon; 63.1% in the assay on SNB-75 CNS; 102% in the assay with SNB-19 CNS; 102% in the assay on U251 CNS; 98.5% in the assay on PC-3 prostate. For the same molecule, the growth in the assay with SK-MEL-5 melanoma was 99.5%; in the assay on LOX IMVI melanoma, 97%; with SK-MEL-28 melanoma, 111%; with SK-MEL-2 melanoma, 102%; in the assay with EKVX NSCLC, 100%; in the assay on SN12C renal, 97.8%. Further, the growth in the assay on UO-31 renal was 70.4%; in the assay with TK-10 renal, 139%; in the assay with ACHN renal it was 95.5%; in the assay on CAKI-1 renal, 80.5%; in the assay with CCRF-CEM leukemia it was 107%; with MOLT-4 leukemia, 107%.
